According to PubChem BioAssay:
Activity calls are given as the source filed them.

What was measured:
[1] = system: Human papillomavirus type 1a protein E7 (residues 44-93); assay: HPV1a E7 fragment binders on microarrays, primary screen, biochemical, small-molecule microarray, residues 44-93, 635 nm fluorescence (AID 1108); settings: small-molecule microarray binding, fluorescence 635 nm; higher = more signal;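 also: E7 fragment applied at 1 µg/mL in TBST for 1 h at 4 C; score combines spot fluorescence with its signal to noise ratio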
[2] = modulators of HCV replicon luciferase signal, primary screen, HCV replication inhibitor project, Huh7 cells, luciferase reporter (AID 1109); settings: 48 h, higher = more signal;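 also: huh7 hepatoma cells harbouring a luciferase neomycin HCV replicon reporter; luciferase luminescence as measure of HCV replicon replication; test concentration not given here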
[3] = target: Left-right determination factor 2 (Homo sapiens) (UniProt O00292); assay: LEFTY2 binders on small-molecule microarrays, primary screen, biochemical, small-molecule microarray, 635 nm fluorescence scan (AID 1110); settings: LEFTY2 binding, higher = more signal
Sequence of Left-right determination factor 2 (Homo sapiens) (O00292 whole entry, looked up): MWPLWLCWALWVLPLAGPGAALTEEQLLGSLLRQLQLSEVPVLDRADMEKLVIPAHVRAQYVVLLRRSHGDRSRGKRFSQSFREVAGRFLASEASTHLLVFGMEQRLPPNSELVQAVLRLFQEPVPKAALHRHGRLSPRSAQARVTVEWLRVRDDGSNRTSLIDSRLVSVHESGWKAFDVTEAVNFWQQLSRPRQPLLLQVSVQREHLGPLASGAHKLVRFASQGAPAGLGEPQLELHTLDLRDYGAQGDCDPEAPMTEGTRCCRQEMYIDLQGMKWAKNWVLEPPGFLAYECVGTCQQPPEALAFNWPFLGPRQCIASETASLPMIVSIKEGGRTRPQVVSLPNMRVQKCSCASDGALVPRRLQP

[4] = target: Calmodulin-1 (Homo sapiens) (UniProt P0DP23); assay: CALM1 binders on microarrays, EGTA buffer, profiling panel, biochemical, small-molecule microarray, Cy5-labelled CALM1 (AID 1111); settings: Cy5-CALM1 binding fluorescence, higher = more signal;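 also: labelled calmodulin applied in Tris saline Tween buffer holding calcium plus EGTA and DTT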
[5] = target: Calmodulin-1 (Homo sapiens) (UniProt P0DP23); assay: calcium-bound CALM1 binders on microarrays, profiling panel, artefact control for SMM control-protein annotation, biochemical, small-molecule microarray, Cy5-labelled CALM1, plus calcium (AID 1112); settings: Cy5-CALM1 binding fluorescence, higher = more signal;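 also: score merges spot fluorescence with signal to noise from triplicate slides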
[6] = small-molecule microarray binders of probe aWnt5a, primary screen, biochemical, biotinylated probe, 635/667 nm fluorescence (AID 1113); settings: higher = more signal;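 also: score merges 667 nm fluorescence intensity with signal-to-noise per printed feature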
[7] = small-molecule microarray binders of probe aShh, primary screen, biochemical, biotinylated probe, 635/667 nm fluorescence (AID 1114); settings: higher = more signal;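 also: probe is biotin-labelled aShh protein from a stem cell growth factor screen; measures binding of labelled protein to compounds printed on the slide; score merges feature fluorescence at 667 nm with signal-to-noise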
[8] = small-molecule microarray binders of probe aNog, primary screen, biochemical, biotinylated probe, 635/667 nm fluorescence (AID 1115); settings: higher = more signal;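 also: probe is biotinylated aNog protein used at 0.15 µg/mL for 1 h at 4 C; z-score combines 667 nm fluorescence of each spot with its signal to noise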
[9] = target: Torsin-1A-interacting protein 1 (Homo sapiens) (UniProt Q5JTV8); assay: LAP1 binders from COS7 cell lysate, primary screen, small-molecule microarray, 635/667 nm fluorescence (AID 1116); settings: COS7-hLAP1 lysate binding, 635 nm fluorescence, higher = more signal
Sequence of Torsin-1A-interacting protein 1 (Homo sapiens) (Q5JTV8 whole entry, looked up): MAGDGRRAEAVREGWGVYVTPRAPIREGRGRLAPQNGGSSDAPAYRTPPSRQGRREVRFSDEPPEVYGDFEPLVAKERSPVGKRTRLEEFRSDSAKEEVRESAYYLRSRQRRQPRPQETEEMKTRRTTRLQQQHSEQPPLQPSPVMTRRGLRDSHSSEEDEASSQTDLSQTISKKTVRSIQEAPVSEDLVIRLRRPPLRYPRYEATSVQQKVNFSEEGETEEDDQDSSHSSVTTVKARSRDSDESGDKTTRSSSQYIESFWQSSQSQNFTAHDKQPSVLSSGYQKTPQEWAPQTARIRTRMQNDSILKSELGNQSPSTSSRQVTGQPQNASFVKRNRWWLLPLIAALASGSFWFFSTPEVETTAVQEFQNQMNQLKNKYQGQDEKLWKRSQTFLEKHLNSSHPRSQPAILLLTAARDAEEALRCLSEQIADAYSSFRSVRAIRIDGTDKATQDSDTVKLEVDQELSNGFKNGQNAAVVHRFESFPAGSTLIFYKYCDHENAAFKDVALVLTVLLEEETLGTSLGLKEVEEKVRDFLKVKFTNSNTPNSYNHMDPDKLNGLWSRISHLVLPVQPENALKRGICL

[10] = target: Alpha-bungarotoxin (Bungarus multicinctus) (UniProt P60615); assay: alpha-bungarotoxin binders on microarray, profiling panel, artefact control for SMM control protein annotation, biochemical, small-molecule microarray, Alexa647 label, 635/667 nm fluorescence (AID 1117); settings: alpha-BTX-A647 binding fluorescence, higher = more signal
Sequence of Alpha-bungarotoxin (Bungarus multicinctus) (P60615 whole entry, looked up): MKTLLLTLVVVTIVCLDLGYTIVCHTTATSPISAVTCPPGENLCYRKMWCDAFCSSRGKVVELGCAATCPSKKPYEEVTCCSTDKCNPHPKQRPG

Albumin (Bos taurus) = Albumin (Bos taurus) (UniProt P02769); assay: bovine serum albumin binders on microarray, profiling panel, artefact control for SMM control protein annotation, biochemical, small-molecule microarray, Alexa647 label, 635/667 nm fluorescence (AID 1118); settings: BSA-A647 binding, fluorescence 635 nm, higher = more signal;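 also: score merges 667 nm emission intensity and signal-to-noise per printed compound spot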
Sequence of Albumin (Bos taurus) (P02769 whole entry, looked up): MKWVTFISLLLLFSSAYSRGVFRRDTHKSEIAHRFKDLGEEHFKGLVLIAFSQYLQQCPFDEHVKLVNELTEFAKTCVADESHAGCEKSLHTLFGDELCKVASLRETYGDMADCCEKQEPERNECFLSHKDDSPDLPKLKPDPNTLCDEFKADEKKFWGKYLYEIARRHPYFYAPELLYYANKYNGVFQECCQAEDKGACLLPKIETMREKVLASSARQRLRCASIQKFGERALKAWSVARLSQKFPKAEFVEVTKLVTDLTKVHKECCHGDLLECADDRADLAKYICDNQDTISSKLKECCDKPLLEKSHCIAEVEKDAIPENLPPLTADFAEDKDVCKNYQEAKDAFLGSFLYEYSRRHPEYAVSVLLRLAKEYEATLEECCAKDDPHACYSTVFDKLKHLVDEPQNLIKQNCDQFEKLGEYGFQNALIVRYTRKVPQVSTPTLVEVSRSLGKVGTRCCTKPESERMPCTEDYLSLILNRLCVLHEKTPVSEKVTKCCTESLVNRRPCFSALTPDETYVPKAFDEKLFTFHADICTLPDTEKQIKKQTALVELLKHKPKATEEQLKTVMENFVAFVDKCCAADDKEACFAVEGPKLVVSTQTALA

[11] = small-molecule microarray binders of probe aXIP, primary screen, biochemical, NeuroSMM set, 635/667 nm fluorescence (AID 1119); settings: higher = more signal, called active from +8 up or from −8 down;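 also: probe is the protein aXip251-270 applied at 1 µg/mL to compound-printed slides; binding of probe to printed compounds measured as 667 nm fluorescence plus signal to noise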
[12] = small-molecule binders of probe aNOTCH3, primary screen, biochemical, small-molecule microarray, 635/667 nm fluorescence (AID 1120); settings: higher = more signal;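 also: probe is a biotin-tagged antibody raised against NOTCH3 rather than NOTCH3 protein; score merges spot fluorescence near 667 nm with spot signal to noise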
[13] = small-molecule binders of probe aNOTCH2, primary screen, biochemical, small-molecule microarray, 635/667 nm fluorescence (AID 1121); settings: higher = more signal;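 also: score merges feature fluorescence read at 667 nm with its signal to noise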
[14] = target: Carbonic anhydrase 2 (Homo sapiens) (UniProt P00918); assay: CAII small-molecule binders, profiling panel, biochemical, small-molecule microarray, Alexa647-labelled CAII (AID 1122); settings: CAII-A647 binding fluorescence, higher = more signal
[15] = COS7 lysate on small-molecule microarray, probe aHis, 635 nm (AID 1123); settings: COS7 cell lysate, fluorescence, higher = more signal;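 also: z-score combines 667nm fluorescence intensity with signal-to-noise per printed compound spot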
[16] = compound binding in COS7 lysate, probe aLAP1, primary screen, cell lysate, small-molecule microarray (AID 1124); settings: probe aLAP1, fluorescence, higher = more signal;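 also: lysate comes from COS7 cells expressing LAP1 and is applied at 0.3 µg/mL; score merges spot fluorescence near 667 nm with signal-to-noise over triplicate slides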
Sam68 (KHDRBS1) = assay: Sam68 small-molecule binders, primary screen, biochemical, small-molecule microarray, 635 nm fluorescence (AID 1125); settings: small-molecule microarray binding, higher = more signal;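 also: score merges 667 nm channel intensity with signal to noise over triplicate slides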
[17] = system: Chordin-like protein 2 (CHRDL2); assay: CHRDL2 small-molecule binders, primary screen, biochemical, small-molecule microarray, 635 nm fluorescence (AID 1126); settings: small-molecule microarray binding, fluorescence 635 nm; higher = more signal;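 also: printed compound slides probed with Chrdl2 protein at 4 µg/mL for 1 h at 4 C; score merges 667 nm emission intensity with signal to noise over three replicate slides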
[18] = target: Concanavalin-A (Canavalia ensiformis) (UniProt P02866); assay: ConA small-molecule binders, primary screen, artefact control for SMM control protein annotation, biochemical, small-molecule microarray, Alexa647 label, 635 nm (AID 1127); settings: ConA-A647 binding fluorescence, higher = more signal;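 also: z combines 667 nm emission intensity with signal-to-noise across three replicate slides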
Sequence of Concanavalin-A (Canavalia ensiformis) (P02866 whole entry, looked up): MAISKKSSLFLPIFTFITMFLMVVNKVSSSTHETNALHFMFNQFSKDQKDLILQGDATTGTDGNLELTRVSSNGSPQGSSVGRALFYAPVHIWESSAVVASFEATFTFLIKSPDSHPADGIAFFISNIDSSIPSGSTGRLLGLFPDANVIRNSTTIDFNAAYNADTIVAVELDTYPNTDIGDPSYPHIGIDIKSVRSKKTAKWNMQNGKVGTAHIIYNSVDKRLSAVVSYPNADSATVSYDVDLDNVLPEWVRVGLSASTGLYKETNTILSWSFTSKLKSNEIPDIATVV

| SMILES | composite z-score [1] | z-score [2] | composite z-score [3] | composite z-score [4] | composite z-score [5] | composite z-score [6] | composite z-score [7] | composite z-score [8] | composite z-score [9] | composite z-score [10] | composite z-score (Albumin (Bos taurus)) | composite Z-score [11] | composite z-score [12] | composite z-score [13] | composite z-score [14] | composite z-score [15] | composite z-score [16] | composite z-score (Sam68 (KHDRBS1)) | composite z-score [17] | composite z-score [18] |
| --- | --- | --- | --- | --- | --- | --- | --- | --- | --- | --- | --- | --- | --- | --- | --- | --- | --- | --- | --- | --- |
| C=C(COC)/C(=C/C[C@H](OC(=O)c1ccncc1)c1ccc(CO)o1)c1cc(C(=O)OC)ccc1OC | 0.822 | -0.718 | 0.208 | 0.0845 | -0.409 | -0.0107 | -0.0553 | -0.0446 | 0.0683 | 0.318 | 0.439 | 0.515 (inactive) | 0.0222 | -0.0255 | 0.554 | 1.17 | 0.347 | 1.15 | 0.79 | 0.889 |
| CCN1C(=O)[C@H]2[C@H]3[C@H](O)[C@H](O)CC(=NOCC=C(C)CCC=C(C)C)[C@H]3CC[C@H]2C1=O | 0.614 | -0.504 | 1.01 | -1.01 | -2.13 | -0.0704 | -0.0626 | 0.161 | 0.507 | -0.476 | -1.33 | -0.768 (inactive) | 0.0876 | -0.182 | 0.578 | 0.41 | 0.714 | 1.3 | 1.3 | -0.0616 |
| O=C(NN=C1C[C@@H](O)[C@@H](O)[C@@H]2[C@@H]3C(=O)N(c4cccc(Oc5ccccc5)c4)C(=O)[C@@H]3CC[C@@H]12)OCc1ccccc1 | 0.69 | -0.983 | 0.127 | 0.131 | 0.0109 | -0.145 | -0.206 | 0.0658 | 0.184 | 0.837 | 0.564 | 0.187 (inactive) | 0.0425 | -0.0995 | -0.249 | 0.36 | -0.0773 | 0.24 | 0.162 | 0.277 |
| Cc1cc2c(nc1C)CCCN2CC(C)ON=C1[C@H]2CCn3c(=O)n(-c4ccccc4)c(=O)n3[C@H]2[C@H](O)[C@@H]2O[C@H]12 (stereo not given in full) | 0.862 | -3.29 | 0.377 | -0.135 | -0.458 | -0.0077 | 0.767 | 0.066 | 0.184 | 0.515 | 0.243 | 0.506 (inactive) | 0.173 | -0.0535 | 0.171 | 0.198 | 0.136 | 1.24 | 0.647 | 0.367 |
| COCCOC(=O)N1C(=O)[C@@]2(c3cc(C#Cc4ccc(OC)cc4)ccc31)[C@H](c1ccc(O)cc1)N1[C@H](c3ccccc3)[C@H](c3ccccc3)OC(=O)[C@H]1[C@@H]2C(N)=O | 1.44 | -2.02 | 0.599 | 1.06 | -0.139 | 0.0045 | 0.149 | -0.694 | 0.743 | 1.16 | 0.595 | 0.0583 (inactive) | 0.357 | -0.108 | 0.48 | 1.52 | 0.364 | 1.29 | 0.356 | 1.12 |
| CO[C@H]([C@@H](C)[C@H](OC)c1ccccc1)[C@H](C)[C@@H](OC)[C@H](C)C(C)=O | -0.431 | 1.14 | 0.402 | -1.1 | -0.0474 | 0.0101 | -0.367 | -0.0286 | -0.482 | -0.847 | -0.529 | 0.837 (inactive) | -0.13 | -0.0551 | -0.505 | -0.74 | -0.32 | -1.24 | -0.326 | -2.34 |
| C=CC[C@@H]1C=C[C@H](ON=C(C)CCN2CCc3nc(CC)c(CC)cc3C2)[C@@H](CO)O1 | 0.714 | -1.57 | 0.83 | -0.42 | -1.34 | 0.0634 | 0.0952 | 0.222 | 0.779 | 0.243 | 0.7 | -2.12 (inactive) | 0.325 | -0.131 | 0.221 | 0.226 | 0.38 | 0.822 | 0.971 | -0.442 |
| CCc1cc2c(nc1CC)CCN(CCC(C)=NOC[C@@H](O)[C@H]1O[C@@H]3OC(C)(C)O[C@@H]3[C@H]1O)C2 | 0.176 | -1.59 | 0.317 | 1.68 | 0.0363 | -0.0607 | -0.16 | -0.238 | 0.455 | 0.677 | 0.424 | 0.386 (inactive) | -0.0111 | -0.0891 | 0.213 | 0.421 | -0.0959 | 0.398 | 0.382 | 0.971 |
| C=CCOC(=O)[C@H]1[C@@H]2C(=O)O[C@@H](c3ccccc3)[C@@H](c3ccccc3)N2[C@@H](c2ccc(OCCOC(=O)[C@H]3C[C@H]4C(=O)N[C@@H](Cc5ccccc5)C(=O)N4[C@H]3c3ccc(O)cc3)cc2)[C@]12C(=O)Nc1ccccc12 | 0.516 | -1.32 | 0.933 | 0.743 | 0.0731 | -0.0735 | -0.0709 | -0.112 | 0.985 | 1.46 | -0.757 | 0.89 (inactive) | -0.0932 | -0.131 | 0.553 | 1.71 | 0.832 | 1.31 | 1.38 | 1.16 |
| O=C1[C@H]2[C@H]3[C@H](O)[C@H](O)CC(=NOCc4ccccc4)[C@H]3CC[C@H]2C(=O)N1c1cccc(Oc2ccccc2)c1 | 0.934 | 0.162 | 0.389 | 0.364 | -0.177 | 0.0145 | -0.16 | -0.305 | 0.683 | 0.684 | 0.442 | -0.171 (inactive) | 0.0793 | -0.161 | 0.144 | 1.14 | 0.229 | 1.05 | -0.0086 | 0.707 |
| COC(=O)CC=C[C@@H](C)[C@@H](C=NO[C@H](C)c1cn([C@@H]2COC[C@H]2O)nn1)OC | 0.768 | 0.128 | 0.589 | -0.662 | -0.793 | -0.0478 | -0.291 | -0.0762 | -0.306 | 1.01 | 0.162 | -0.311 (inactive) | -0.0377 | -0.122 | -0.111 | 0.214 | -0.115 | 0.747 | 0.666 | 0.266 |
